# Most compounds without a hit are left out; they make up all but 11% or so of the library.
# NIH3T3 tox – cytotoxic compounds in NIH 3T3 cells. NIH 3T3 viability, CellTiter-Glo ATP luminescence, 48-72 h. Potency, µM (doses to about 96.7 µM), without a hit: at the highest dose activity change, negative = cytotoxicity, hits mostly inhibitors. 94,000 compounds, 4.3% hits. AID 1345082; note: nearly all actives have a fitted effect of over 55% in size
#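 Cytotoxicity was measured by CellTiter-Glo ATP luminescence after 48 or 72 h compound exposure at 37 °C. Mouse NIH 3T3 fibroblasts were seeded at 400 cells/well and dosed by 23 nL pin transfer.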
# FLuc inh – Photinus pyralis luciferase inhibition. P08659. Potency, µM (top dose mostly 115 µM), usual class: inhibitors. 76,000 compounds, 2.5% hits. purified P. pyralis luciferase, luminescence, biochemical; note: nearly all actives have a fitted effect of over 65% in size
# Target sequence (P08659 whole entry, looked up): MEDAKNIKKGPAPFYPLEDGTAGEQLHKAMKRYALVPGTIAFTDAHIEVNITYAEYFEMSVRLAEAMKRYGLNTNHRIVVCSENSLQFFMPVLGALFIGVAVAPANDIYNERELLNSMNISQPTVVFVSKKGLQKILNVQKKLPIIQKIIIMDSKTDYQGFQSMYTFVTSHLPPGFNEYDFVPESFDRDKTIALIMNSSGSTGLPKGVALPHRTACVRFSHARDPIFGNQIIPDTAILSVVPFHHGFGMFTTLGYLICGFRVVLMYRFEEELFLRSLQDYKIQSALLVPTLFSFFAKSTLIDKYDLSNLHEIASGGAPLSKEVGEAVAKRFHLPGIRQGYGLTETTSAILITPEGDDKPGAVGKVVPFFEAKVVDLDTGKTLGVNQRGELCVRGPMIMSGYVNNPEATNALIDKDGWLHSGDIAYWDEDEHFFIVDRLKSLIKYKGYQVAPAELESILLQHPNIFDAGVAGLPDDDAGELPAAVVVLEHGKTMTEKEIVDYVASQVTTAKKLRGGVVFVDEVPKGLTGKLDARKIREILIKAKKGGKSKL
#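 Purified 10nM P. pyralis luciferase with 10uM D-luciferin and 10uM ATP in 50mM Tris acetate pH 7.5, 10mM Mg acetate, 0.01% Tween-20, 0.05% BSA. qHTS titration; luminescence read by CCD imager.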
# NPR1 antag – blocks ANP-stimulated signaling of human Npr1 receptor. AID 1347048. Potency, µM (doses to about 46.3 µM), for inactives: top-dose activity change, negative = inhibition, most hits filed as inhibitors. HEK293 hNpr1 GloSensor cGMP, ANP-stimulated luminescence. 76,000 compounds, 1.6% hits. P16066; calls by dose curve; note: nearly all actives have a fitted effect of over 60% in size
#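 HEK293 cells stably expressing human Npr1 and cGMP GloSensor pGS-40F, loaded 2 h with 2% GloSensor reagent, given compound 30 min at room temperature. Luminescence read before and 20 min after 0.1 nM hNppA.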
# HEK293 tox – HEK 293 cell cytotoxicity; HEK 293 viability, ATP luminescence (CellTiter-Glo), 48-72 h; Potency, µM (titrated, usually from 115 µM), without a hit: at the highest dose activity change, negative = cytotoxicity, most hits filed as inhibitors; 94,000 compounds, 6.6% hits; AID 1345083; note: nearly all actives have a fitted effect of over 60% in size
#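 Cytotoxicity was scored by loss of ATP-coupled luminescence (CellTiter-Glo) in HEK 293 cells. Compound treatment ran 48 or 72 hr at 37 degree Celsius, 5% CO2, 95% humidity.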
# Active calls of the source: *; i = inactive; ? = inconclusive; nt = no result given; ! = repeats disagree; [ ] = remark or other dose. Unless noted, calls come from the whole dose curve; as a rule, active = well fitted curve in the direction sought with a large enough effect; inconclusive = small, poorly fitted or top-dose-only effect, or another doubt; inactive = no such curve, though single readings can be large; an effect the other way counts as inactive or inconclusive. % is set by controls: 0 for no effect and ±100 for the full control effect; potency is the fitted concentration of half-maximal effect.
SMILES,NIH3T3 tox,FLuc inh,NPR1 antag,HEK293 tox
Cc1ccc(F)c(NC(=O)[C@@H]2COCC(=O)N2Cc2ccc(F)cc2)c1,-7%,i,-2%,-13%
CCN1c2cc(C(=O)Nc3cc(F)cc(F)c3)ccc2C(=O)N2CCCCC21 (stereo not given),28µM*,i,-12%,35µM*
COc1cc(F)ccc1-c1cc2c(nc1-c1ccccc1)nc(C(=O)NCCN(C)C)n2C,20µM*,i,-4%,32µM*
COc1cccc(-c2cc(C(=O)Nc3ccc(F)cc3)c3cnn(C)c3n2)c1,-13%,nt,nt,?
COc1cccc(CN2CCC(Cc3ncc(C)n3CC3CC3)C2)c1OC (stereo not given),?,i,-4%,45µM*
COc1ccc(C(=O)N2CCc3nc(-c4ccccc4)nc(-c4ccc(Cl)cc4)c3C2)cc1,?,nt,nt,22µM*
O=C(NCc1ccc(F)cc1)c1nc(-c2ccc(Cl)nc2)c2cnccn12,-8%,nt,nt,-1%
COc1ccc(C(=O)Nc2nc3c(s2)C[C@@H]2[C@](C)(CO)[C@H](O)CC[C@@]2(C)[C@@H]3CC(=O)NCc2ccco2)cc1,?,i,1%,79µM*
COc1cccc([S+](=O)([O-])N2CCC(C(=O)N3CCC(N4CCOC4=O)CC3)CC2)c1,-9%,nt,nt,i
Cc1cccc(-n2nc(C)c(CCC(=O)N(C)C(C)C)c2Oc2ccc(F)cc2F)c1,40µM*,i,?,?
COCCNC[C@@H]1C=C(C)[C@H](Cc2nnc(-c3ccc(OC)cc3)o2)C[C@H]1C(C)C,28µM*,i,1%[70.6 µM],28µM*
O=[S+]([O-])(NC1CCN(c2ccc3nnc(-c4ccccc4)n3n2)C1)c1ccccc1 (stereo not given),-29%,nt,nt,?
COCCOC1CCN(C(=O)c2cc(C)n(CCOC)c2C)CC1,-9%,20µM*,1%,-9%
COc1ccc(-c2cc(-c3ccc4cn[nH]c4c3)cn3cncc23)cc1,79µM*,?,-14%[70.6 µM],71µM*
Cc1noc(C)c1C(=O)N1CCC([C@H]2[C@@H](Oc3ccccc3)CN2C(C)C)CC1,-17%,nt,nt,-12%
O=C(c1cc2n(n1)CC(c1ccc3c(c1)OCO3)OC2)N1CCCCC1 (stereo not given),40µM*,i,-7%,35µM*
O=C(COc1ccccc1)N1CCNc2cnc(Nc3cccc(F)c3)nc2C1,?,i,-8%[70.6 µM],?
COc1ccc(S(=O)(=O)N2CCCN(C)c3ccccc32)cc1Cl,?,i,0%,?
O=C(c1ccccc1OCC1CCCN(Cc2cccc(O)c2)C1)N1CCCC1 (stereo not given),i,i,0%,6%
C=CCNC(=O)c1cnn2ncccc12,-10%[174 µM],50µM*,-5%[70.6 µM],i
O=C(c1ccc(F)c(F)c1)N1CCCC(n2cc(-c3nc(-c4ccccc4)no3)nn2)C1 (stereo not given),?,?,11µM*,45µM*
COc1cccc(N2C(=O)NC(=NC3CCCCC3)C23CCN(CCC(C)C)CC3)c1,i,nt,nt,-3%
COc1ccc(-c2cnc3n[nH]c(-c4ccccc4)c3n2)cc1,79µM*,i,-1%[70.6 µM],89µM*
O=C1NC(=NC2CCCC2)C2(CCN(Cc3cccnc3)CC2)N1c1cc(F)cc(F)c1,32µM*,nt,nt,i
Cc1nc(N2CCC(NCCc3cccnc3)CC2)c2ccsc2n1,-21%,i,3%,?
SMILES,NIH3T3 tox,FLuc inh,NPR1 antag,HEK293 tox
O=[S+]([O-])(c1ccccc1)N1CCN(Cc2ccccc2-c2cccnc2)CC1,?,nt,nt,35µM*
O=C(NC1CCCCC1)O[C@@H]1CO[C@H]2[C@@H]1OC[C@@H]2n1nnnc1Sc1ccccc1,?,i,-11%[70.6 µM],100µM*
O=C(COc1ccccc1)Nc1cccn2nc(C3CCC3)nc12,?,i,3%,?
CN(Cc1nccn1C)C(=O)c1csc2nc(-c3ccc(C(F)(F)F)cc3)cn12,?,40µM*,-11%,40µM*
Cc1cc(C)cc(-c2ccc(CN3CCCC(NC(=O)c4cccnc4)C3)cc2)c1 (stereo not given),20µM*,nt,nt,20µM*
COC(=O)C1=C(C)N=C2SC=C(CC(=O)N3CCCC3)N2C1c1ccccc1Cl (stereo not given),-10%,i,-19%,?
COc1ccc(C(=O)N2CCCC(n3cc(-c4nc(C(C)C)no4)nn3)C2)cc1 (stereo not given),-23%,i,-1%,-29%
